Test results published in PubChem BioAssay (NCATS).
Results filed as inconclusive are left out. Calls of active or inactive are those of the source. The call rests on the fitted dose curve.

Assay: Validation screen for inhibitors of Lassa infection (AID 463096)
Conditions: Lassa virus infection, cell-based; series mostly up to 46.1 µM
For `NC(Cc1ccc(Cl)cc1)C(=O)O` (stereo not drawn), the outcome was “inactive”.
For `CCN(CC)CCNC(=O)c1ccc(N)cc1`, the outcome was “inactive”.
With `Cc1nnc(SCC2=C(C(=O)O)N3C(=O)[C@@H](NC(=O)Cn4cnnn4)[C@H]3SC2)s1` the outcome was “inactive”.
For `Cc1ccc(Cl)c(Nc2ccccc2C(=O)O)c1Cl`, the outcome was “inactive”.
In the case of `C[C@]12CCC(=O)C=C1CC[C@@H]1[C@@H]2[C@@H](O)C[C@@]2(C)[C@H]1CC[C@]2(O)C(=O)COC(=O)CCC(=O)O`, the outcome was “inactive”.
With `CCOC(=O)C1=C(C)NC(C)=C(C(=O)OC)C1c1cccc([N+](=O)[O-])c1` (stereo not drawn) the outcome was “inactive”.
With `CCN(CC)CCOC(=O)c1ccc(N)cc1` the outcome was “inactive”.
With `Cc1scc2c1N(C(=O)CN1CCN(C)CC1)c1ccccc1NC2=O` the outcome was “inactive”.
With `CC(=O)Oc1cc(C(C)C)c(OCCN(C)C)cc1C` the outcome was “inactive”.
With `NC(N)=NC(=O)Cc1c(Cl)cccc1Cl` the outcome was “inactive”.
For `NC(=O)c1ncn([C@@H]2O[C@H](CO)[C@@H](O)[C@H]2O)c1O`, the outcome was “inactive”.
With `COc1cc(-c2ccc(=O)[nH]n2)ccc1OC(F)F` the outcome was “inactive”.
With `O=c1[nH]c(=O)n([C@H]2C[C@H](O)[C@@H](CO)O2)cc1Br` the outcome was “inactive”.
In the case of `NC1CCN(c2cccc(Cl)n2)CC1`, the outcome was “inactive”.
In the case of `CO[C@@]1(NC(=O)CSCC#N)C(=O)N2C(C(=O)O)=C(CSc3nnnn3C)CS[C@@H]21`, the outcome was “inactive”.
With `CNC[C@H](O)c1cccc(O)c1` the outcome was “inactive”.
With `CCN(CC)CC#CCOC(=O)C(O)(c1ccccc1)C1CCCCC1` (stereo not drawn) the outcome was “inactive”.
For `C=CC(N)CCC(=O)O` (stereo not drawn), the outcome was “inactive”.
For `COC(=O)[C@@H]1[C@H]2C[C@H]3c4[nH]c5ccccc5c4CCN3C[C@@H]2CC[C@@H]1O`, the outcome was “inactive”.
For `CC(=O)OCC(=O)[C@@]1(O)CC[C@H]2[C@@H]3CCC4=CC(=O)CC[C@]4(C)[C@H]3C(=O)C[C@@]21C`, the outcome was “inactive”.
For `CCN1CCC[C@H]1CNC(=O)c1cc(S(N)(=O)=O)ccc1OC`, the outcome was “inactive”.
In the case of `CCC1(C)CC(=O)NC1=O` (stereo not drawn), the outcome was “inactive”.
With `C[N+](C)(C)CCOC(N)=O` the outcome was “inactive”.
With `O=C1NCC2(CCN(CCc3ccccc3)CC2)O1` the outcome was “inactive”.
For `O=c1[nH]cnc2[nH]ncc12`, the outcome was “inactive”.
With `CN=C(NC#N)NCCSCc1nc[nH]c1C` the outcome was “inactive”.
For `COc1ccc(C2CNC(=O)C2)cc1OC1CCCC1` (stereo not drawn), the outcome was “inactive”.
In the case of `C1COC(NC(C2CC2)C2CC2)=N1`, the outcome was “inactive”.
With `Nc1ccc(S(=O)(=O)Nc2ccnn2-c2ccccc2)cc1` the outcome was “inactive”.
With `CCn1nc(C(=O)O)c(=O)c2cc3c(cc21)OCO3` the outcome was “inactive”.
In the case of `N[C@@H](COP(=O)(O)O)C(=O)O`, the outcome was “inactive”.
For `NC/C=C/C(=O)O`, the outcome was “inactive”.
In the case of `CCN(CC)CCNC(=O)c1cc(S(C)(=O)=O)ccc1OC`, the outcome was “inactive”.
With `CCN(CC)C(=O)c1ccc(O)c(OC)c1` the outcome was “inactive”.
With `Cc1cnc(NC(=O)C2=C(O)c3ccccc3S(=O)(=O)N2C)s1` the outcome was “inactive”.
With `CCCCCCCCCCCCCCCC(=O)NCCO` the outcome was “inactive”.
In the case of `CC1COc2c(N3CCN(C)CC3)c(F)cc3c(=O)c(C(=O)O)cn1c23` (stereo not drawn), the outcome was “inactive”.
In the case of `CC(=O)c1ccc(S(=O)(=O)NC(=O)NC2CCCCC2)cc1`, the outcome was “inactive”.
